Experimental findings from PubChem BioAssay (EPA / NIEHS) are described below.

Results filed as inconclusive are left out. Activity calls are given as the source filed them. Rule for the calls: active = hit-call score of the fitted dose curve at least 0.9, where 1 is the maximum; inconclusive = response in the unintended direction; inactive = score below 0.9.

Assay [1] is described as follows: TOX21_p53_BLA_p2_viability: Viability Assessment in the Tox21 HCT-116 p53 Agonism Beta-lactamase Assay, Phase 2 (AID 2283591).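 Note: actives lower the ATP signal meaning cytotoxicity.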 An outline of the steps: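 HCT-116 p53-bla cells (4000/well) rested 5 h at 37C, then received compounds in DMSO (217-fold dilution) for 16 h at 37C, 5% CO2. After the CCF4 read, CellTiter-Glo was added; ATP luminescence was read after 30 min at room temperature.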

The target in assay [2] is Cellular tumor antigen p53 (Homo sapiens) (UniProt P04637). The assay is described as follows: TOX21_p53_BLA_p2_ratio: Tox21 HCT-116 p53 Agonism Beta-lactamase Assay, Ratio, Phase 2 (AID 2283592). An outline of the steps: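 Readout: blue/green (460/530 nm) FRET emission ratio after 2 h CCF4-AM loading at room temperature, excitation 405 nm. HCT116 p53 bla cells, 16 h compound exposure at 37C, 5% CO2; agonist direction fitted against DMSO baseline.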

Assay [3] can be described thus: TOX21_p53_BLA_p3_viability: Viability Assessment in the Tox21 HCT-116 p53 Agonism Beta-lactamase Assay, Phase 3 (AID 2283593).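 Note: cells exposed to compound for 16 h before reading.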 The gist of the method: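 HCT-116 cells (4000/well) rested 5 h at 37C, then got DMSO compounds by pin tool (217-fold dilution) for 16 h at 37C, 5% CO2. After the bla read, CellTiter-Glo was added and luminescence read at 30 min, room temperature.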

Assay [4] can be described thus: TOX21_p53_BLA_p4_viability: Viability Assessment in the Tox21 HCT-116 p53 Agonism Beta-lactamase Assay, Phase 4 (AID 2283597).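 Note: hits lower the luminescence signal meaning cytotoxicity.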 The gist of the method: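 ATP content by CellTiter-Glo luminescence, 30 min RT, read after the beta-lactamase ratio step. Cells: HCT116, 4000/well, compound added after 5 h, exposure 16 h at 37C. Signal loss = reduced viability.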
Assay [5] concerns the target Cellular tumor antigen p53 (Homo sapiens) (UniProt P04637). Put plainly: TOX21_p53_BLA_p5_ratio: Tox21 HCT-116 p53 Agonism Beta-lactamase Assay, Ratio, Phase 5 (AID 2283599). The gist of the method:
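HCT-116 cells carrying a p53-inducible beta-lactamase reporter were seeded at 4000 cells/well and dosed after 5 h with compound in DMSO (217-fold dilution). After 16 h at 37C, CCF4-AM substrate was added for 2 h, and the 460/530 nm emission ratio was scored as gain-of-signal versus DMSO.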

For assay [6] the target is unchanged. The assay is described as follows: TOX21_p53_BLA_p3_ratio: Tox21 HCT-116 p53 Agonism Beta-lactamase Assay, Ratio, Phase 3 (AID 2283596). The gist of the method: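 Cells were seeded at 4000/well, rested 5 h at 37C, then dosed with DMSO compound solutions (217-fold dilution) for 16 h. CCF4-AM substrate was loaded for 2 h at room temperature, and the 460/530 nm emission ratio was fitted for gain of signal versus DMSO.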

The target is the same in assay [7]. The assay is described as follows: TOX21_p53_BLA_p4_ratio: Tox21 HCT-116 p53 Agonism Beta-lactamase Assay, Ratio, Phase 4 (AID 2283601). The gist of the method: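 HCT116 cells carrying an inducible beta-lactamase reporter were plated at 4000 cells/well, rested 5 h, then exposed to compounds in DMSO (217-fold dilution) for 16 h at 37C. CCF4-AM substrate was loaded 2 h at room temperature; 460/530 nm emission ratio scored gain-of-signal versus DMSO.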

The nature of assay [8]: TOX21_p53_BLA_p5_viability: Viability Assessment in the Tox21 HCT-116 p53 Agonism Beta-lactamase Assay, Phase 5 (AID 2283600). The gist of the method:
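ATP luminescence (CellTiter-Glo, 30 min, RT) served as the viability read-out, with loss of signal indicating cytotoxicity. Compounds in DMSO were pinned at a 217-fold dilution onto 4000 cells/well and incubated 16 h, 37C.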

Chain of Cellular tumor antigen p53 (Homo sapiens) (P04637 whole entry, looked up): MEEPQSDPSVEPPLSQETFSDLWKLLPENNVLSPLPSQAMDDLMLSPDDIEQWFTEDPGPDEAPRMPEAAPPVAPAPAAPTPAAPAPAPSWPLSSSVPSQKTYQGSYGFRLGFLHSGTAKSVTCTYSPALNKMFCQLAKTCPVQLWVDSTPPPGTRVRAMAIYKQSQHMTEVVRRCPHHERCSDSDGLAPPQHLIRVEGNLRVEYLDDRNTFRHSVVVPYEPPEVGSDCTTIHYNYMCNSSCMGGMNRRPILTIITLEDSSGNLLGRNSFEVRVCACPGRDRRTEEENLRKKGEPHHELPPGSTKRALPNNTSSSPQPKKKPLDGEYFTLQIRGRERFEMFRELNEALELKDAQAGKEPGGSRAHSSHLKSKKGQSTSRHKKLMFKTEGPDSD

As to `C[C@H]1C[C@H]2[C@@H]3CCC4=CC(=O)C=C[C@]4(C)[C@H]3C(=O)C[C@]2(C)[C@@]1(O)C(=O)CO`, the result in assay [1], in assay [2], in assay [3], in assay [4] and in assay [5] was inactive.

On to `O=C=Nc1cccc(C(F)(F)F)c1`, for which the molecule was called inactive in assay [1], in assay [3], in assay [6] and in assay [7]. In addition, the AC50 in assay [2] was 86.2 µM (active).

Take `Cc1ccccc1OCC(O)CO` (configuration not stated): the outcome in assay [1], in assay [2], in assay [3], in assay [6], in assay [8] and in assay [7] was inactive.

`O=C1C2CC3CC1CC(O)(C3)C2`: the molecule was called inactive in assay [1], in assay [2], in assay [3], in assay [6] and in assay [7].

`CCO`: the molecule was called inactive in assay [1], in assay [2], in assay [3], in assay [6] and in assay [8].

For the molecule `COc1cc(C(=O)OC(COCCC(C)C)CN2CCOCC2)cc(OC)c1OC` (configuration not stated), the molecule was classed as inactive in assay [1], in assay [2], in assay [3] and in assay [4].

For the molecule `O=C(CCCN1CCN(c2ccccn2)CC1)c1ccc(F)cc1`, the outcome in assay [1], in assay [2], in assay [3], in assay [6], in assay [8] and in assay [7] was inactive.

With `CC(O)[C@@H]1NC(=O)[C@H](Cc2ccccc2)NC(=O)[C@H](C(C)O)NC(=O)[C@H](CCCCN)NC(=O)[C@H](Cc2c[nH]c3ccccc23)NC(=O)[C@H](Cc2ccccc2)NC(=O)[C@H](Cc2ccccc2)NC(=O)[C@H](CC(N)=O)NC(=O)[C@H](CCCCN)NC(=O)[C@@H](NC(=O)CNC(=O)[C@H](C)N)CSSC[C@@H](C(=O)O)NC(=O)[C@H](CO)NC1=O` (some centres not stated), the result in assay [1], in assay [2], in assay [3], in assay [6], in assay [8] and in assay [7] was inactive.

`C[C@]12CCC(=O)C[C@@H]1CC[C@@H]1[C@@H]2CC[C@]2(C)C=CC[C@@H]12`: the molecule was classed as inactive in assay [1], in assay [2], in assay [3], in assay [6] and in assay [7].

Consider `CCCCCC=CCC=CCCCCCCCC(=O)OCC`, for which the molecule was called inactive in assay [1], in assay [2], in assay [3] and in assay [4].

With `SCCSCCS`, the call in assay [1], in assay [2], in assay [3], in assay [6], in assay [8] and in assay [7] was inactive.

Take `CC(=O)N(O)CCCCCNC(=O)CCC(=O)N(O)CCCCCNC(=O)CCC(=O)N(O)CCCCCN`: the outcome in assay [1], in assay [2], in assay [3], in assay [6] and in assay [7] was inactive.

Consider `NC(=O)c1ncn([C@@H]2O[C@H](CO)[C@@H](O)[C@H]2O)c1N`, for which the call in assay [1], in assay [2], in assay [3], in assay [6], in assay [8] and in assay [7] was inactive.

As for `C1OCOCO1`, the call in assay [1], in assay [2], in assay [3], in assay [6], in assay [8] and in assay [7] was inactive.

For `Cc1c(NC(C)C)c(=O)n(-c2ccccc2)n1C`, the call in assay [1], in assay [2], in assay [3], in assay [6], in assay [8] and in assay [7] was inactive.

`CCc1nccnc1CC`: the result in assay [1], in assay [2], in assay [3], in assay [6], in assay [8] and in assay [7] was inactive.

Turning to `CCCCCCC(=O)O[C@H]1CC[C@H]2[C@@H]3CCc4cc(O)ccc4[C@H]3CC[C@]12C`, the call in assay [1], in assay [2], in assay [3], in assay [6], in assay [8] and in assay [7] was inactive.

On to `CCCCC[C@H](O)/C=C/[C@H]1[C@H](O)CC(=O)[C@@H]1C/C=C\CCCC(=O)O`, for which the result in assay [1], in assay [2], in assay [3], in assay [6] and in assay [7] was inactive.

For `CCC1C(=O)OCC1Cc1cncn1C` (configuration not stated), the molecule was classed as inactive in assay [1], in assay [2], in assay [3], in assay [6], in assay [8] and in assay [7].

As to `COc1cc2c(cc1OC)CC(=O)N(CCCN(C)C[C@H]1Cc3cc(OC)c(OC)cc31)CC2`, the molecule was classed as inactive in assay [1], in assay [2], in assay [3], in assay [6], in assay [8] and in assay [7].

For `NCCN1CCNC1=O`, the molecule was classed as inactive in assay [1], in assay [2], in assay [3], in assay [6], in assay [8] and in assay [7].

Turning to `CC(C)CN(C[C@@H](OP(=O)(O)O)[C@H](Cc1ccccc1)NC(=O)O[C@H]1CCOC1)S(=O)(=O)c1ccc(N)cc1`, the outcome in assay [1], in assay [2], in assay [3], in assay [4] and in assay [5] was inactive.

Turning to `COc1cc(C)c(Cc2cnc(N)nc2N)cc1OC`, the outcome in assay [1], in assay [2], in assay [3], in assay [4] and in assay [5] was inactive.

Take `C[C@H]1C[C@H]2[C@@H]3CCC4=CC(=O)C=C[C@]4(C)[C@@]3(F)[C@@H](O)C[C@]2(C)[C@@]1(O)C(=O)CCl`: the molecule was called inactive in assay [1], in assay [2], in assay [3] and in assay [4].

Consider `O=C(CCN1CCN2CCCC2C1)N1c2ccccc2Sc2ccc(Cl)cc21` (configuration not stated), for which the molecule was called inactive in assay [1], in assay [2], in assay [3] and in assay [4].

For the molecule `OCCN1CCN(CC/C=C2/c3ccccc3Sc3ccc(Cl)cc32)CC1`, the outcome in assay [1], in assay [2], in assay [3] and in assay [4] was inactive.

As to `CC1(C)C(=O)C(C)(C)C1=O`, the call in assay [1], in assay [2], in assay [3], in assay [4], in assay [5] and in assay [8] was inactive.

As to `CCCOC(C(=O)OC1CCN(C)CC1)(c1ccccc1)c1ccccc1`, the outcome in assay [1], in assay [2], in assay [3], in assay [4], in assay [5] and in assay [8] was inactive.

For `C=CCOc1c(Br)cc(C(C)(C)c2cc(Br)c(OCC=C)c(Br)c2)cc1Br`, the call in assay [1], in assay [2], in assay [3], in assay [4], in assay [5] and in assay [8] was inactive.

Take `CCCCCCCC[P+](CCCCCCCC)(CCCCCCCC)CCCCCCCC`: the AC50 in assay [1] was 15.8 µM (active); in assay [2], 29.2 µM (active); in assay [3], 13.3 µM (active); in assay [4] it was 21.6 µM (active); in assay [5], 13.2 µM (active); in assay [8] it was 13.6 µM (active). In addition, in assay [7], the AC50 is 31.7 µM (active).

As for `Cc1c(O)c(=O)ccn1C`, the molecule was classed as inactive in assay [1], in assay [2], in assay [3], in assay [4], in assay [5] and in assay [8]. Moreover, the outcome in assay [7] was inactive.

Take `CCCCCCCCCCCC(=O)OC[C@@H](O)[C@H]1OC[C@H](OCCO)[C@H]1OCCO`: the call in assay [1], in assay [2], in assay [3], in assay [4], in assay [5] and in assay [8] was inactive. Further, the result in assay [7] was inactive.

Regarding `OCC1O[C@@H](O[C@@H]2C(CO)OC(O)C(O)C2O)C(O)C(O)C1O` (some centres not stated), the call in assay [1], in assay [2], in assay [3], in assay [4], in assay [5] and in assay [8] was inactive.
